Test results taken from PubChem BioAssay AID1347383 (Zoeller Lab, School of Medicine, Boston University, 2020).
Activity calls are given as the source filed them.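 Rule for the calls: active = cell survival after UV exposure 2 SD above solvent-only control wells at 10 µM, confirmed on one or two repeats; inactive = the rest.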

Assay: protection of CHO cells from pyrene-fatty acid UV killing, primary screen, phospholipid biosynthesis inhibitor project, ZR-82 cells, Analyticon library, screen 2 (AID 1347383);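 note: survival reflects blocked phospholipid synthesis cutting uptake of the phototoxic fatty acid; compound and fatty acid exposure 3 h then viability read next day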
Settings: ZR-82 CHO cells, CellTiter Blue, at 10 µM, peroxisome-deficient CHO-K1 variant, with DGAT-1, DGAT-2 and ACAT inhibitors

Row | SMILES | outcome
1 | CC(=O)O[C@H]1CC2C(COC(=O)CC(C)C)=CO[C@@H](OC(=O)CC(C)C)C2[C@@]12CO2 (stereo not given in full) | inactive
2 | CC1C=CC2CCCCC2C1CCC1CC(O)CC(=O)O1 (stereo not given) | inactive
3 | COc1cc(CC2COC(=O)C2(O)Cc2ccc(O)c(OC)c2)ccc1O (stereo not given) | inactive
4 | CC[C@H](C)C(=O)O[C@H]1C[C@@H](C)C=C2C=C[C@H](C)[C@H](CC[C@@H]3C[C@@H](O)CC(=O)O3)[C@H]21 | inactive
5 | C/C=C/[C@@H]1C=C[C@@H]2C[C@H](C)CC[C@H]2[C@]1(C)C(O)=C1C(=O)[C@@H](CO)N(C)C1=O | inactive
6 | C[N+](C)(C)C(Cc1c[nH]c2ccccc12)C(=O)[O-] (stereo not given) | inactive
7 | CC(C)CC(O)C(=O)NC(C)C(=O)NC(CC(C)C)C(=O)NCCCC(=O)O (stereo not given) | inactive
8 | O=C(O)CCC(=O)Cc1ccccc1 | inactive
9 | COC(=O)CC(O)C1OC(c2ccccc2)C(O)C1O (stereo not given) | inactive
10 | CCCCCCCC(O)/C=C\C(O)CCC(O)CCCC(=O)O (stereo not given) | inactive
11 | O=c1ccc2cc(O)c(O)cc2o1 | inactive
12 | O=C(O)C12CCCC(CO)(CO)C1CCC13CC4C(CC12)C4(CO)C3 (stereo not given) | inactive
13 | COc1ccc(/C=C/C(=O)O)cc1OC | inactive
14 | CO[C@@H]1C(=O)CC[C@]2(O)CO[C@H](CC=C(C)C)[C@](C)(O)[C@@]12O | inactive
15 | CCOC(=O)C1C(=O)C(=O)Nc2ccccc21 (stereo not given) | inactive
16 | C=C1C(=O)O[C@@H]2C=C(C)[C@@H]3CC[C@@](C)(O)[C@@H]3C[C@H]12 | inactive
17 | C=C(C)C(O)Cc1c(O)cc(CCc2ccccc2)c(CC=C(C)C)c1O (stereo not given) | inactive
18 | O=C1c2c(O)cc(O)cc2O[C@H](c2ccccc2)[C@H]1O | inactive
19 | COC1C(OC(=O)/C=C/C=C/C=C/C=C/C(=O)O)CCC2(CO2)C1C1(C)OC1CC=C(C)C (stereo not given) | inactive
20 | COC(=O)/C=C(\C)CCC1(C)C(C)CCC2(C)C(C)=CC(=O)CC21 (stereo not given) | inactive

Row | SMILES | outcome
21 | CC1=C(CCCCC(=O)O)COC1=O | inactive
22 | C=CCc1cc(OC)c(OC(C)C(O)c2ccc(O)c(OC)c2)c(OC)c1 (stereo not given) | inactive
23 | COc1ccc(C)c2c(O)c(CC=C(C)C)c(=O)oc12 | inactive
24 | CCCCCCCC(=O)C(C)NC(=O)CCC(=O)O (stereo not given) | inactive
25 | COc1cc(O[C@@H]2O[C@H](CO)[C@@H](O)[C@H](O)[C@H]2O)cc2occ(-c3ccc(O)cc3)c(=O)c12 | inactive
26 | O=C(O)CCc1c(O)ccoc1=O | inactive
27 | CC(=O)O[C@H]1C[C@@]2(C)[C@@H](CC[C@H]3[C@@]4(C)C=CC(=O)[C@@H](C)[C@@H]4[C@H](OC(C)=O)C(=O)[C@@]32C)/C1=C(\CCC=C(C)C)C(=O)O | inactive
28 | CCCCCC1=C(CO)C(O)C(O)CC1=O (stereo not given) | inactive
29 | O=c1[nH]c2ccccc2c(-c2cccc(O)c2)c1O | inactive
30 | C/C=C/CCc1cc(O)c2c(c1)OC(C)C2CO (stereo not given) | inactive
31 | CCCC/C=C\CCCCCCCc1cc(=O)c2ccccc2n1C | inactive
32 | O=C(c1cccc(O)c1)c1c(O)cc(O)cc1O | inactive
33 | O=C(O)c1ccc(CO)o1 | inactive
34 | COc1cc(C2CC(=O)c3c(O)cc(O)cc3O2)ccc1O (stereo not given) | inactive
35 | O=C(O)C1(O)C[C@@H](O)C(O)[C@H](O)C1 (stereo not given in full) | inactive
36 | C=CC(C)(C)c1cc2cc(CC(O)C(C)(C)O)c(OC)cc2oc1=O (stereo not given) | inactive
37 | CC1=C2C=C(CO)C(CO)CCC2(C)CCC1=O (stereo not given) | inactive
38 | COc1ccc2c(c1OC)C(=O)N1CCc3cc4c(cc3C(=O)C21O)OCO4 (stereo not given) | inactive
39 | C/C=C(/C(=O)O)N1C(=O)C=C(C)C1=O | inactive
40 | Nc1ccccc1CCCCCCCCC(=O)O | inactive
